Compound activity: PubChem, National Center for Advancing Translational Sciences (NCATS)
Caspase-1 inhib – caspase-1 (human) inhibition, allosteric or competitive | Potency, µM (top dose mostly 57.5 µM), inactives show at the top dose activity change, negative = inhibition, hits mostly inhibitors | Caspase-1 enzyme, Ac-WEHD-AFC fluorogenic rate | P29466 | 75,000 compounds, 0.03% hits;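 also: plate controls were vehicle for no effect and no substrate for full effect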
ALOX15B inhib – inhibitors of human 15-lipoxygenase 2 (ALOX15B); 110,000 compounds, 0.56% hits; Potency, µM (top dose mostly 57.1 µM), inactives show at the top dose activity change, negative = inhibition, hits mostly inhibitors; purified 15hLO-2, xylenol orange hydroperoxide absorbance; AID 881; also: % is scaled to controls: 0 for no effect and ±100 for the full control effect; nearly all actives have a fitted effect of over 60% in size
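Screening format was qHTS against 50 nM purified 15hLO-2 in Hepes pH 7.5 with detergent. Activity follows hydroperoxide formation from 45 uM arachidonic acid, measured as 573:405 nm absorbance ratio of the ferric-xylenol orange complex.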
Hsp90 Hop PPI – changes Hsp90-Hop TPR2A binding signal, up or down | AlphaScreen TPR2A-His6 binding biotin-Hsp90 C-terminal peptide | Potency, µM (series often up to 57 µM), for inactives: top-dose activity change, negative = inhibition | 71,000 compounds, 0.44% hits; active = well fitted curve in either direction with a large enough effect; inconclusive = small, poorly fitted or top-dose-only effect, or another doubt; also: % is scaled to controls: 0 for no effect and ±100 for the full control effect
ALOX15 inhib – inhibitors of human 15-lipoxygenase (ALOX15) | Potency, µM (top dose mostly 57.1 µM), inactives show at the highest dose activity change, negative = inhibition, hits mostly inhibitors | purified 15hLO-1, xylenol orange hydroperoxide absorbance | 74,000 compounds, 1.4% hits | P16050; also: % is scaled to controls: 0 for no effect and ±100 for the full control effect; nearly all actives have a fitted effect of over 55% in size
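Hydroperoxide formed from arachidonic acid (50 uM) by purified human 15hLO-1 (40 nM) oxidizes ferrous iron, and the ferric-xylenol orange complex is read at 573 versus 405 nm. Compounds were preincubated 15 min; reaction ran 6 min at room temperature.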
Tau filament bind – tau filament binding | P10636 | recombinant tau filaments, thioflavin S fluorescence, 15 h; filaments grown with octadecylsulfate alongside compound | Potency, µM (doses to about 57.1 µM), for the others: top-dose activity change, negative = inhibition | 71,000 compounds, 2% hits | AID 596;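 also: % is scaled to controls: 0 for no effect and ±100 for the full control effect; actives lower thioflavin S fluorescence by blocking filaments or displacing dye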
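Recombinant tau protein (human, 1 uM final) plus 30 uM ODS in HEPES pH 7.4 with NaCl, DTT and thioflavine S. Compound present from the start; fluorescence at 510 nm after 15 h, 37 C.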
Casp7 inh – allosteric or competitive inhibitors of human caspase-7 | 75,000 compounds, 0.02% hits | Potency, µM (doses to about 57.5 µM), without a hit: top-dose activity change, negative = inhibition, hits mostly inhibitors | recombinant caspase-7, Ac-DEVD-AFC fluorescence rate | P55210; active = well fitted inhibition curve with a large enough effect in the main read-out, with a control signal flat, not every such curve was filed as active; inconclusive = small, poorly fitted or top-dose-only effect, or a change in a side signal; also: % of control where 0% means no effect
* = called active by the depositor; [ ] = another dose, or the depositor's remark. A selection: hits, their analogues and other compounds. The true share with any hit is near 2.4%. Unless noted, calls follow the shape of the dose curve; as a rule, active = well fitted curve in the direction sought with a large enough effect; inconclusive = small, poorly fitted or top-dose-only effect, or another doubt; inactive = no such curve, though single readings can be large; an effect the other way counts as inactive or inconclusive. Potency is read from the fitted curve at half-maximal effect.

Screening CCn1c(CSc2nc3ccccc3n2C)nc2ccccc21 returned Caspase-1 inhib -2.2%, ALOX15B inhib 35.0%, Hsp90 Hop PPI -4.2%, ALOX15 inhib 19.8%, Tau filament bind -13.0% and Casp7 inh 0.2%.
O=C(O)CCCNc1cc(N2CCC3(CC2)OCCO3)c2noc3c2c1C(=O)c1ccccc1-3 was read as Caspase-1 inhib inconclusive, Hsp90 Hop PPI 3.16µM*, ALOX15 inhib inconclusive, Tau filament bind 15.8µM* and Casp7 inh -13.0%.
`CCC1=Nc2ccccc2NC2=C1C(=O)CCC2` gave ALOX15B inhib -25.6%.
COc1ccc(-c2nnc(SCC(=O)Nc3cccc(Cl)c3)o2)cc1 was read as Caspase-1 inhib 1.5%, ALOX15B inhib -3.7%, Hsp90 Hop PPI 1.3%, ALOX15 inhib 3.0%, Tau filament bind 133.8% and Casp7 inh 1.1%.
`Cn1c(NC(=O)c2ccccc2Br)cc(=O)n(C)c1=O` gave ALOX15B inhib -0.1%, Hsp90 Hop PPI -4.7%, ALOX15 inhib 25.1µM*, Tau filament bind -9.7% and Casp7 inh inconclusive.
COC(=O)CN1C(=O)S/C(=C/c2ccc(N3CCCCC3)o2)C1=O was read as ALOX15B inhib 12.6µM*.
O=C(/C=C/c1ccc(O)cc1)c1ccccc1O was read as Caspase-1 inhib -2.2%, ALOX15B inhib -5.5%, ALOX15 inhib 10µM* and Casp7 inh -6.0%.
CC(NC(=O)NC1CCCCC1)C(c1cccs1)N1CCN(Cc2ccccc2)CC1 (stereo not drawn) was read as ALOX15B inhib 2.4%.
`Cn1ncc(C#N)c1NC(=O)C1CC(c2ccc(Cl)c(Cl)c2)=NO1` (stereo not drawn) gave ALOX15B inhib 4.1%.
Fc1cccc2sc(Nc3nnc(-c4ccccc4)o3)nc12 was read as Caspase-1 inhib -4.3%, Hsp90 Hop PPI 4.6%, ALOX15 inhib 9.1%, Tau filament bind -0.9% and Casp7 inh -5.9%.
Screening CC(=O)c1cccc(NC(=O)Nc2cc3sccc3n2C)c1 returned Caspase-1 inhib -11.5%, ALOX15B inhib -20.6%, Hsp90 Hop PPI -20.7%, ALOX15 inhib 15.8µM*, Tau filament bind 3.16µM* and Casp7 inh -28.5%.
`CC(=O)Nc1sc(NC(=O)c2ccc(Cl)cc2)nc1-c1cccs1` gave ALOX15B inhib -7.7%.
O=C(c1cc(-c2ccc(O)cc2)on1)N1CCc2ccccc2C1 was read as Caspase-1 inhib -14.2%, ALOX15B inhib -16.1%, Hsp90 Hop PPI -3.9%, ALOX15 inhib 15.8µM*, Tau filament bind -9.1% and Casp7 inh -7.7%.
For COc1ccc(Br)cc1C1CC(=O)N2CN(Cc3ccccc3)CSC2=C1C#N (stereo not drawn) the results were Caspase-1 inhib -7.1%, ALOX15B inhib inconclusive, Hsp90 Hop PPI 2.4%[2.3 µM], ALOX15 inhib 2.51µM*, Tau filament bind 9.9% and Casp7 inh -18.6%.
CCc1ccc(CNc2ccc(O)cc2)cc1 was read as Caspase-1 inhib inconclusive, ALOX15B inhib -4.6%, Hsp90 Hop PPI -29.2%, ALOX15 inhib inconclusive, Tau filament bind 10µM* and Casp7 inh -27.7%.
c1ccc(CNc2ncnc3ccc(-c4ccoc4)cc23)cc1 was read as Caspase-1 inhib -3.0%, ALOX15B inhib -0.7%, Hsp90 Hop PPI 4.6%, ALOX15 inhib -7.1%, Tau filament bind -19.6% and Casp7 inh -10.6%.
For Cc1ccc2cc(C#N)c(NCc3ccco3)nc2c1 the results were Caspase-1 inhib inconclusive, ALOX15B inhib -3.8%, Hsp90 Hop PPI 21.9%, ALOX15 inhib -5.0%, Tau filament bind -14.5% and Casp7 inh -22.2%.
For COC(=O)c1ccccc1NC(=O)CNc1cc(Cl)ccc1N1CCOCC1 the results were Caspase-1 inhib -7.4%, ALOX15B inhib 4.5%, Hsp90 Hop PPI inconclusive, ALOX15 inhib -29.8%, Tau filament bind 15.8µM* and Casp7 inh 0.8%.
